# Values joined by “and” are separate entries in the source; they are usually repeats but may differ in a detail not shown here. Identical values can stand only once. Active and inactive are the calls of the source. Unless noted, no stated cut-off is given here; in the data, active means parasite load remaining mostly below about 12% (no sharp cut-off); inactive means mostly above about 10%.
# Columns and labels:
# [1] = hESC survival regulators, cell-based (AID 493140; call rule not given here;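 further: cells exposed to compounds for four days before counting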); settings: human embryonic stem cell survival screen; stronger effect = higher value
# [2] = stimulators of nuclear beta-catenin in C2C12, primary screen, imaging, WNT3A-conditioned medium, mouse C2C12, NPC library (AID 1117326; in the data active means nuclear beta-catenin stimulation mostly above about 4.2%, no sharp cut-off; inactive means mostly below about 10%); settings: stronger effect = higher value
# [3] = stimulators of insulin release from INS-1E, primary screen, cell-based, 5 mM glucose, NPC library (AID 1117329;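 active means compound raises insulin release from rat beta cells at 5 mM glucose, no numeric limit stated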); settings: rat INS-1E insulin secretion, at 10 µM, stronger effect = higher value
# [4] = growth inhibition of GSK3B-pretreated HCT116 cells – cell-based, CellTiter-Glo, 0.2 to 20 µM (AID 1117336;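 active means compounds lowering colon cancer cell viability after pretreatment blocking the GSK3B kinase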); settings: HCT116 viability after GSK3B inhibitor, at 20 µM, stronger effect = higher value
# [5] = inhibition of endothelial tube formation, primary screen, imaging, VEGF stimulated, CD31 staining, tube area, NPC library (AID 1117340;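 active means compound that reduces growth-factor-driven endothelial tube area in a mixed cell culture, no cutoff stated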); settings: VEGF-stimulated ADSC/ECFC co-culture, at 10 µM, stronger effect = higher value
# [6] = glucagon-like peptide 1 release enhancers, primary assay, NCI-H716 cell line, NPC library (AID 1117341;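 active means compound raises GLP1 secretion from the human gut endocrine cells, with no numeric limit stated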); settings: NCI-H716 cells, at 10 µM, stronger effect = higher value
# [7] = HCT116 colon cancer cell growth inhibition, primary screen, CellTiter-Glo luminescence, NPC library (AID 1117342;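 active means compounds that lower survival of HCT116 colon cancer cells in the luminescence readout, no numeric limit stated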); settings: at 20 µM (top of the series)
# [8] = CellTiter-Glo luminescent readout of SW480 viability loss, NPC library primary (AID 1117343;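 active means compounds that lower viability of the colon cancer cells in the luminescence readout, with no numeric limit stated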); settings: CellTiter-Glo luminescence; at 20 µM (top of the series)
# [9] = decreased DLD-1 cellular survival, CellTiter-Glo luminescent readout, NPC compound collection, primary HTS (AID 1117346;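 active means compounds that lower survival of DLD-1 colon cancer cells in the luminescence readout, no cutoff given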); settings: DLD-1 viability, CellTiter-Glo luminescence; at 20 µM (top of the series)
# [10] = differential killing of epithelial or mesenchymal cells, primary screen, imaging, PC-3E GFP, TEM4-18 mCherry, co-culture (AID 1345086;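 active means compounds killing one labelled cell type while sparing the other, by normalised counts and ratio limits, not self-fluorescent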;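 on all read-outs here: cells exposed to compound for 72 h before imaging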;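 on red/green cell ratio (normalised): normalised mesenchymal count divided by normalised epithelial count so high means epithelial killing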); settings: imaging cell counts, at 1 µM; for red/green cell ratio (normalised): actives lie on both sides
# [11] = sensitizers of A549 cells to miR-34 induction, primary screen, imaging, A549 dox-inducible miR-34, nuclei and caspase counts (AID 1347080;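 active means compounds whose cell count with miR-34 switched on is under 0.7 times the count with it off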); settings: A549 miR-34 inducible, Hoechst nuclei count, 48 h
# [12] = target: NAD(+) hydrolase SARM1 (Homo sapiens) (UniProt Q6SZW1); assay: SARM1 TIR NADase inhibitors, cell lysate, NAD-Glo luminescence (AID 1508614;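 active means compound whose remaining NAD level is above about 45 nM, limit read from the data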); settings: SAM-TIR HEK293T lysate NADase, at 1 µM, stronger effect = higher value
# Chain of NAD(+) hydrolase SARM1 (Homo sapiens) (Q6SZW1 whole entry, looked up): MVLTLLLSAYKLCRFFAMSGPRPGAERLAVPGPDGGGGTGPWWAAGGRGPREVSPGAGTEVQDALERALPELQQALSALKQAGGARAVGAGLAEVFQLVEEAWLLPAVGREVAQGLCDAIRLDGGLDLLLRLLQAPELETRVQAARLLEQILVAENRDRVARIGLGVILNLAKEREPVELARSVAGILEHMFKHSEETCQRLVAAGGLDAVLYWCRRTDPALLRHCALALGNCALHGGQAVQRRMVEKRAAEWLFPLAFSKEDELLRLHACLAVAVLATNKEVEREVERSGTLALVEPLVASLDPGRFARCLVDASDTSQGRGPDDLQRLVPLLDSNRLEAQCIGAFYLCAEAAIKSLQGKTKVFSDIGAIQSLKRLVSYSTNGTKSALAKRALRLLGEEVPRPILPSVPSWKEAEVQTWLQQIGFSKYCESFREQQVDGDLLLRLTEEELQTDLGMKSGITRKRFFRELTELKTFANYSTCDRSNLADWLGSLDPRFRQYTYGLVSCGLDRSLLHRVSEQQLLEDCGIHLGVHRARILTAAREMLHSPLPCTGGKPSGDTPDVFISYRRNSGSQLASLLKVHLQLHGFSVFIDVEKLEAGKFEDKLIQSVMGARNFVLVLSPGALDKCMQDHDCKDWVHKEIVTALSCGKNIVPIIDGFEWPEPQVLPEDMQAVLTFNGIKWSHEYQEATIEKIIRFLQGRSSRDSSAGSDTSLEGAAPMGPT
# [13] = target: 6-phosphogluconate dehydrogenase, decarboxylating (Homo sapiens) (UniProt P52209); assay: 6PGD enzyme inhibitors, primary screen, biochemical, human, recombinant enzyme, NADPH absorbance (AID 1159550;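 active means at least 20% inhibition of 6-phosphogluconate dehydrogenase activity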); settings: recombinant 6PGD, NADPH absorbance 341 nm; at 10 µM; stronger effect = higher value
# Chain of 6-phosphogluconate dehydrogenase, decarboxylating (Homo sapiens) (P52209 whole entry, looked up, the tested form may be a part): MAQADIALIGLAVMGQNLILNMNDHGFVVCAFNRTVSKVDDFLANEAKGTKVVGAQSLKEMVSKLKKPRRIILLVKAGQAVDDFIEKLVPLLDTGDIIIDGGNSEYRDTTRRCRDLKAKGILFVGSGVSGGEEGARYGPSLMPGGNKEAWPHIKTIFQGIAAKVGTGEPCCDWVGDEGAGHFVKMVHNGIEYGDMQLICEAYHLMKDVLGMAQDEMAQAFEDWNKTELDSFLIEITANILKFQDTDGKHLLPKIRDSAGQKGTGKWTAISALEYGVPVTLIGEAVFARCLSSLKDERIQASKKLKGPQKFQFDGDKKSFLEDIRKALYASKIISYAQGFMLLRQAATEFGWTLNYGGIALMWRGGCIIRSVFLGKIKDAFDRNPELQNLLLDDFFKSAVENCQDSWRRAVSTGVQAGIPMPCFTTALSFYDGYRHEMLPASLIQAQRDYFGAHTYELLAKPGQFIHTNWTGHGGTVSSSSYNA
# [14] = target: Mitogen-activated protein kinase 7 (Homo sapiens) (UniProt Q13164); assay: ERK5 transactivation activators in reporter cells, primary screen, cell-based, HTS (AID 1508626;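 active means luciferase signal above three times the same-plate solvent-only control wells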;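 further: luciferase driven by Gal4-ERK5 fusion binding five Gal4 sites before minimal TATA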); settings: HeLa Gal4-ERK5 transactivation, 18 h, at 5 µM, stronger effect = higher value
# Chain of Mitogen-activated protein kinase 7 (Homo sapiens) (Q13164 whole entry, looked up, the tested form may be a part): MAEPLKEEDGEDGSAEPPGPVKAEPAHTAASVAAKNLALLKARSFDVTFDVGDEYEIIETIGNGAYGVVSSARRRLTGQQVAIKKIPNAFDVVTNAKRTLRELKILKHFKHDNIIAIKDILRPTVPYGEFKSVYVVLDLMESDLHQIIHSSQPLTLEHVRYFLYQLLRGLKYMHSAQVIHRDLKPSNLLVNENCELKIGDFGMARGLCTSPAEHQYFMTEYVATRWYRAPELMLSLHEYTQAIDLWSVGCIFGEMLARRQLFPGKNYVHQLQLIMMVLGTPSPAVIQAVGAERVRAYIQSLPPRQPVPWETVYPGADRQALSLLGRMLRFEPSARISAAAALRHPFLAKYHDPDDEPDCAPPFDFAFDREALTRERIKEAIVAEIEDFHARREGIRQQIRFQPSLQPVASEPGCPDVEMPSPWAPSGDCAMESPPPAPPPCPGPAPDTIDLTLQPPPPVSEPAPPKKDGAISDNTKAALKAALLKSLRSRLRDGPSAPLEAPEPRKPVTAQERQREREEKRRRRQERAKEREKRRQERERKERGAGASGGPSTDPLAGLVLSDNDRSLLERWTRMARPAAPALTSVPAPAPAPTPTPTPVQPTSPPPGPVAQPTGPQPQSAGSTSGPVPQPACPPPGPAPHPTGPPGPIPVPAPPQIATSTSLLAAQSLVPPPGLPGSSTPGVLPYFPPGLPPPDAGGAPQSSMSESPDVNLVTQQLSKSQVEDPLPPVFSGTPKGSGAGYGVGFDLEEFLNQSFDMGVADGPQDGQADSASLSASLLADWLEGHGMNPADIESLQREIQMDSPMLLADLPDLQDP
# [15] = liver-stage malaria parasite growth inhibition, primary screen, cell-based, HepG2, luciferase luminescence, HepG2 viability (AID 624349);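 further: 100% = mean of DMSO negative control wells on the same plate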; settings: P. berghei liver stage in HepG2, luciferase luminescence, concentration not given here; parasite load remaining: stronger effect = lower value; viability: measured here: HepG2 viability without parasites
# [16] = survival rescue of mitochondrial mutant cells in low glucose, primary screen, MELAS cybrids, Rieske KO mouse fibroblasts, CellTiter-Glo (AID 1508586;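 active means mean z-score across replicates of 1.96 or higher in either the MELAS or the Rieske mutant cell line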;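 further: z relative to plate mean and SD of compound and empty wells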)
# [17] = test system: Aerobactin synthetase IucA (Klebsiella pneumoniae hvKP1); assay: Biochemical IucA enzyme inhibition primary screen of the Spectrum library (AID 1346200; call rule not given here;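 further: 100% = wells without compound and 0% = wells lacking enzyme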); settings: malachite green pyrophosphate, A620, at 8 µM, stronger effect = lower value
# [18] = test system: Aerobactin synthetase IucA (Klebsiella pneumoniae, hypervirulent); assay: IucA enzyme inhibition, biochemical, LOPAC library, absorbance readout (AID 1346212; call rule not given here;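 further: 100% = no compound wells and 0% = no enzyme wells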); settings: IucA enzyme assay, absorbance (OD) readout; stronger effect = lower value;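 tested at 8 µM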
# [19] = viability rescue of complex I mutant cybrids, primary screen, cell-based, galactose medium, ATP luminescence (AID 1645843;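 active means z-score of at least 1.8 in each of two replicates, scored against plate mean and spread of sample wells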;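 further: positive z means more ATP and so rescue of galactose-driven cybrid death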); settings: complex I mutant cybrid cells, 72 h, stronger effect = higher value
# [20] = measured here: epithelial PC-3E GFP cell survival
# [21] = measured here: mesenchymal TEM4-18 mCherry cell survival
# [22] = measured here: relative caspase fold change +Dox/-Dox
# [23] = measured here: total cells with miR-34 induction, stronger effect = lower value
# [24] = measured here: total cells without miR-34 induction
# [25] = MELAS cybrid survival, CellTiter-Glo 48 h, stronger effect = higher value
# [26] = Rieske KO mouse fibroblast survival, CellTiter-Glo 72 h
smiles,measurement,setting,value
CC1(C)C(C=C(Cl)Cl)C1C(=O)OC(C#N)c1cccc(Oc2ccccc2)c1 (configuration not stated),survival,[1],64.8 (inactive)
same,nuclear beta-catenin stimulation,[2]; at 10 µM,0.7% (inactive)
same,nuclear beta-catenin stimulation,"[2]; stimulation, at 2 µM",-1%
same,insulin secretion stimulation,[3],8.1% (inactive)
same,viability decrease,[4],1.2% (inactive)
same,tube area decrease,[5],-7.9% (inactive)
same,GLP1 secretion stimulation,[6],4.4% (inactive)
same,inhibition of viability,[7],40.5% (inactive)
same,viability decrease (inhibition),[8],27.7% (inactive)
same,viability decrease (inhibition),[9],23.2% (active)
same,red/green cell ratio (normalised),[10],0.82 (inactive)
same,normalised cell number,[10]; [20],1.16
same,normalised cell number,[10]; [21],0.96
same,fold change,[11]; stronger effect = lower value,0.936 (inactive) and 0.968 (inactive)
same,fold change,[11]; [22],1.17 and 1.27
same,cell count,[11]; [23],7700 and 5600
same,cell count,[11]; [24],8230 and 5790
same,remaining NAD,[12],10 nM (inactive)
Clc1ccc(C(c2ccc(Cl)cc2)C(Cl)(Cl)Cl)cc1,nuclear beta-catenin stimulation,[2]; at 10 µM,0.9% (inactive)
same,nuclear beta-catenin stimulation,"[2]; stimulation, at 2 µM",-0.7%
same,insulin secretion stimulation,[3],2.7% (inactive)
same,viability decrease,[4],94.4% (active)
same,tube area decrease,[5],18.6% (inactive)
same,GLP1 secretion stimulation,[6],2.8% (inactive)
same,inhibition of viability,[7],73.4% (active)
same,viability decrease (inhibition),[8],124% (active)
same,viability decrease (inhibition),[9],84.5% (active)
same,inhibition,[13],4.6% (inactive)
same,luciferase signal,[14],48 AU (inactive)
C=C1C[C@@H]2[C@H](CC[C@]3(C)C(=O)CC[C@@H]23)[C@@]2(C)C=CC(=O)C=C12,parasite load remaining,[15],41% (inactive)
same,viability,[15],86.7%
same,nuclear beta-catenin stimulation,[2]; at 10 µM,2.3% (inactive)
same,nuclear beta-catenin stimulation,"[2]; stimulation, at 2 µM",-0.3%
same,insulin secretion stimulation,[3],12.9% (inactive)
same,viability decrease,[4],2.6% (inactive)
same,tube area decrease,[5],6.3% (inactive)
same,GLP1 secretion stimulation,[6],8.3% (inactive)
same,inhibition of viability,[7],-12.1% (inactive)
same,viability decrease (inhibition),[8],24.7% (inactive)
same,viability decrease (inhibition),[9],-20.4% (inactive)
same,z-score,[16]; [25],0.961 (inactive)
same,z-score,[16]; [26],0.0493
same,remaining NAD,[12],10 nM (inactive)
same,luciferase signal,[14],60 AU (inactive)
Nc1ccncc1,parasite load remaining,[15],151% (inactive) and 61% (inactive)
same,viability,[15],71.5% and 95.5%
same,nuclear beta-catenin stimulation,[2]; at 10 µM,-0.9% (inactive)
same,nuclear beta-catenin stimulation,"[2]; stimulation, at 2 µM",0.7%
same,insulin secretion stimulation,[3],0% (inactive)
same,viability decrease,[4],-0.55% (inactive)
same,tube area decrease,[5],-8.7% (inactive)
same,GLP1 secretion stimulation,[6],2.4% (inactive)
same,inhibition of viability,[7],1.7% (inactive)
same,viability decrease (inhibition),[8],11.9% (active)
same,viability decrease (inhibition),[9],-6.35% (inactive)
same,red/green cell ratio (normalised),[10],0.8 (inactive)
same,normalised cell number,[10]; [20],1.23
same,normalised cell number,[10]; [21],0.99
same,activity remaining,[17],105% (inactive)
same,remaining activity,[18],103% (inactive)
same,remaining NAD,[12],10 nM (inactive)
same,luciferase signal,[14],32 AU (inactive)
same,z-score,[19],0.855 (inactive) and 0.215 (inactive)
CNCC(O)c1ccc(O)cc1 (configuration not stated),survival,[1],2.92 (inactive)
same,parasite load remaining,[15],81.5% (inactive) and 59.8% (inactive)
same,viability,[15],69.8% and 68.9%
same,nuclear beta-catenin stimulation,[2]; at 10 µM,-0.1% (inactive)
same,nuclear beta-catenin stimulation,"[2]; stimulation, at 2 µM",-2.7%
same,insulin secretion stimulation,[3],0.25% (inactive)
same,viability decrease,[4],14.7% (inactive)
same,tube area decrease,[5],-15.1% (inactive)
same,GLP1 secretion stimulation,[6],0.1% (inactive)
same,inhibition of viability,[7],-4% (inactive)
same,viability decrease (inhibition),[8],-14.6% (inactive)
same,viability decrease (inhibition),[9],-3.7% (inactive)
same,red/green cell ratio (normalised),[10],1.1 (inactive)
same,normalised cell number,[10]; [20],0.84
same,normalised cell number,[10]; [21],0.92
same,z-score,[16]; [25],-0.35 (inactive) and -0.388 (inactive) and -0.264 (inactive)
same,z-score,[16]; [26],-0.247 and -0.0924 and -0.396
same,remaining NAD,[12],10 nM (inactive)
same,z-score,[19],0.82 (inactive) and 0.285 (inactive)
O=P1(NCCCl)OCCCN1CCCl (configuration not stated),survival,[1],3.83 (inactive)
same,parasite load remaining,[15],91% (inactive) and 76.7% (inactive) and 18.8% (inactive)
same,viability,[15],94% and 95.7% and 66%
same,nuclear beta-catenin stimulation,[2]; at 10 µM,1.1% (inactive)
same,nuclear beta-catenin stimulation,"[2]; stimulation, at 2 µM",0.8%
same,insulin secretion stimulation,[3],2.9% (inactive)
same,viability decrease,[4],-25.5% (inactive)
same,tube area decrease,[5],9.8% (inactive)
same,GLP1 secretion stimulation,[6],-0.1% (inactive)
same,inhibition of viability,[7],7.23% (inactive)
same,viability decrease (inhibition),[8],-16.8% (inactive)
same,viability decrease (inhibition),[9],-5.2% (inactive)
same,red/green cell ratio (normalised),[10],1.03 (inactive)
same,normalised cell number,[10]; [20],1.08
same,normalised cell number,[10]; [21],1.11
same,activity remaining,[17],114% (inactive)
same,z-score,[16]; [25],-0.402 (inactive) and 0.719 (inactive) and 0.667 (inactive)
same,z-score,[16]; [26],-0.0632 and -0.341 and -0.186
same,remaining NAD,[12],10 nM (inactive)
same,luciferase signal,[14],44 AU (inactive)
same,z-score,[19],0.08 (inactive)
O=C1C2CC=CCC2C(=O)N1SC(Cl)(Cl)Cl (configuration not stated),nuclear beta-catenin stimulation,[2]; at 10 µM,14.9% (active)
same,nuclear beta-catenin stimulation,"[2]; stimulation, at 2 µM",44.5%
same,insulin secretion stimulation,[3],0.6% (inactive)
same,viability decrease,[4],98.9% (active)
same,tube area decrease,[5],108% (active)
same,GLP1 secretion stimulation,[6],0.3% (inactive)
same,inhibition of viability,[7],99.3% (active)
same,viability decrease (inhibition),[8],102% (active)
same,viability decrease (inhibition),[9],102% (active)
same,red/green cell ratio (normalised),"[10]; counts scaled to control wells, 1 = unselective",1.09 (inactive)
same,normalised cell number,[10]; [20],1.03
same,normalised cell number,[10]; [21],1.13
CN[C@@H](C)[C@H](O)c1ccccc1,nuclear beta-catenin stimulation,[2]; at 10 µM,1.4% (inactive)
same,nuclear beta-catenin stimulation,"[2]; stimulation, at 2 µM",0.6%
same,insulin secretion stimulation,[3],0% (inactive)
same,viability decrease,[4],-2.5% (inactive)
same,tube area decrease,[5],-1.6% (inactive)
same,GLP1 secretion stimulation,[6],0.8% (inactive)
same,inhibition of viability,[7],-12.5% (inactive)
same,viability decrease (inhibition),[8],5.5% (inactive)
same,viability decrease (inhibition),[9],-4.6% (inactive)
same,inhibition,[13],16.5% (inactive)
NC1=NC(=O)C(c2ccccc2)O1 (configuration not stated),parasite load remaining,[15],109% (inactive)
same,viability,[15],79.6%
same,nuclear beta-catenin stimulation,[2]; at 10 µM,1% (inactive)
same,nuclear beta-catenin stimulation,"[2]; stimulation, at 2 µM",0.5%
same,insulin secretion stimulation,[3],-0.9% (inactive)
same,viability decrease,[4],-2.4% (inactive)
same,tube area decrease,[5],1.1% (inactive)
same,GLP1 secretion stimulation,[6],3.5% (inactive)
same,inhibition of viability,[7],-21.1% (inactive)
same,viability decrease (inhibition),[8],36.7% (inactive)
same,viability decrease (inhibition),[9],-5.1% (inactive)
same,fold change,[11]; stronger effect = lower value,0.967 (inactive)
same,fold change,[11]; [22],2.22
same,cell count,[11]; [23],9620
same,cell count,[11]; [24],9950
same,z-score,[19],0.395 (inactive)
N#Cc1nn(-c2c(Cl)cc(C(F)(F)F)cc2Cl)c(N)c1S(=O)C(F)(F)F (configuration not stated),parasite load remaining,[15],148% (inactive) and 35.4% (inactive)
same,viability,[15],82.8% and 121%
same,nuclear beta-catenin stimulation,[2]; at 10 µM,6.4% (inactive)
same,nuclear beta-catenin stimulation,"[2]; stimulation, at 2 µM",2.1%
same,insulin secretion stimulation,[3],0.5% (inactive)
same,viability decrease,[4],-53.1% (inactive)
same,tube area decrease,[5],9.4% (inactive)
same,GLP1 secretion stimulation,[6],-1.4% (inactive)
same,inhibition of viability,[7],17.3% (inactive)
same,viability decrease (inhibition),[8],42.7% (inactive)
same,viability decrease (inhibition),[9],6.4% (inactive)
same,red/green cell ratio (normalised),[10],0.9 (inactive)
same,normalised cell number,[10]; [20],1
same,normalised cell number,[10]; [21],0.9
same,activity remaining,[17],115% (inactive)
same,fold change,[11]; stronger effect = lower value,0.962 (inactive) and 0.928 (inactive)
same,fold change,[11]; [22],1.07 and 3.63
same,cell count,[11]; [23],4080 and 11800
same,cell count,[11]; [24],4240 and 12700
same,remaining NAD,[12],10 nM (inactive)
same,luciferase signal,[14],40 AU (inactive)
